According to PubChem BioAssay (NCI):
Compounds without any hit were thinned out: in the full panel of roughly 79,000, 15% have a hit. A number with no mark means an inactive call. The source made the active and inactive calls. Cut-off read from the data, not from the text of the source: active = growth inhibition above about 70%; inactive = the rest.

Experiments:
[1] = NCI Yeast Anticancer Drug Screen. Data for the rad50 strain (AID 155);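 note: 0% = growth of vehicle-only cultures of the same strain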; settings: S. cerevisiae rad50 strain growth inhibition, stronger effect = higher value
Summary of the method: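 Yeast carrying a defined DNA repair defect were exposed to test compounds, and growth was compared with vehicle-treated controls to give percent inhibition.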

[2] = NCI Yeast Anticancer Drug Screen. Data for the mec2-1 strain (AID 157); settings: S. cerevisiae mec2-1 strain, stronger effect = higher value
Summary of the method: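 Readout is yeast growth inhibition, normalised to vehicle-treated controls, in the mec2-1 strain exposed to compound.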

[3] = NCI Yeast Anticancer Drug Screen. Data for the sgs1 mgt1 strain (AID 161);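 note: 0% = growth of cultures given vehicle only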; settings: S. cerevisiae sgs1 mgt1 strain, stronger effect = higher value
Summary of the method: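 Growth of a repair-deficient yeast mutant was monitored after compound treatment and expressed as inhibition relative to vehicle-treated cultures.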

[4] = NCI Yeast Anticancer Drug Screen. Data for the cln2 rad14 strain (AID 165);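 note: 0% = growth equal to vehicle treated cultures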; settings: S. cerevisiae cln2 rad14 strain, stronger effect = higher value
Summary of the method: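 Relative to vehicle controls, growth inhibition of compound-treated cln2 rad14 yeast was recorded.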

[5] = NCI Yeast Anticancer Drug Screen. Data for the bub3 strain (AID 167); settings: S. cerevisiae bub3 mutant strain, stronger effect = higher value
Summary of the method: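 Compounds were applied to a genetically altered yeast strain carrying a cell-cycle control defect. Growth inhibition was scored against vehicle-treated controls.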

[6] = NCI Yeast Anticancer Drug Screen. Data for the mlh1 rad18 strain (AID 175); settings: S. cerevisiae mlh1 rad18 strain growth inhibition, stronger effect = higher value
Summary of the method: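 Test agents were incubated with a yeast strain of defined genotype (DNA damage repair defect). Inhibition of growth was derived by comparison with vehicle-exposed cultures.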

[7] = at 5.0 µM (retest, dose inferred, filed as 0.5)
[8] = at 50.0 µM (retest, dose inferred, filed as 5.0)

Compound `c1cc2c(c(NC3=NCCN3)c1)CCCC2` has a growth inhibition [1, 7] of 12%, a growth inhibition [1, 8] of 18% and a growth inhibition ([1]; at 50.0 µM) of -12.2%. It also gave a growth inhibition [2, 7] of 1%, a growth inhibition [2, 8] of -17% and a growth inhibition ([2]; at 50.0 µM) of -18.9%. The growth inhibition [3, 7] was 1%, the growth inhibition [3, 8] was 12% and the growth inhibition ([3]; at 50.0 µM) was -7%. For the same compound, the growth inhibition [4, 7] was -21%, the growth inhibition [4, 8] was -4% and the growth inhibition ([4]; at 50.0 µM) was 33.1%. For the same compound, the growth inhibition [5, 7] was -26%, the growth inhibition [5, 8] was -7% and the growth inhibition ([5]; at 50.0 µM) was -9.9%. It also gave a growth inhibition [6, 7] of 2%, a growth inhibition [6, 8] of 13% and a growth inhibition ([6]; at 50.0 µM) of 7.65%.

In the case of `CC(=O)[O-].[Zn].c1ccc(/C(=N\Nc2ccccn2)c2ccccn2)cc1`, the growth inhibition [1, 7] is reported as 29%, the growth inhibition [1, 8] is reported as 66% and the growth inhibition ([1]; at 50.0 µM) is reported as 41.9%. It also gave a growth inhibition [2, 7] of 37%, a growth inhibition [2, 8] of 61% and a growth inhibition ([2]; at 50.0 µM) of 9.8%. The growth inhibition [3, 7] was 38%, the growth inhibition [3, 8] was 83% (active) and the growth inhibition ([3]; at 50.0 µM) was 23.8%. The growth inhibition [4, 7] was 26%, the growth inhibition [4, 8] was 78% (active) and the growth inhibition ([4]; at 50.0 µM) was 13.8%. For the same compound, the growth inhibition [5, 7] was 44%, the growth inhibition [5, 8] was 86% (active) and the growth inhibition ([5]; at 50.0 µM) was 34.6%. It also gave a growth inhibition [6, 7] of 36%, a growth inhibition [6, 8] of 68% and a growth inhibition ([6]; at 50.0 µM) of 41.1%.

With `[Cl][Hg].c1ccc([As]c2ccc(-c3ccccc3)cc2)cc1` (stereo not given) the growth inhibition [1, 7] was 99% (active), the growth inhibition [1, 8] was 90% (active) and the growth inhibition ([1]; at 50.0 µM) was 99% (active). The growth inhibition [2, 7] was 99% (active), the growth inhibition [2, 8] was 92% (active) and the growth inhibition ([2]; at 50.0 µM) was 99.4% (active). For the same compound, the growth inhibition [3, 7] was 100% (active), the growth inhibition [3, 8] was 93% (active) and the growth inhibition ([3]; at 50.0 µM) was 99.2% (active). For the same compound, the growth inhibition [4, 7] was 99% (active), the growth inhibition [4, 8] was 91% (active) and the growth inhibition ([4]; at 50.0 µM) was 99% (active). The growth inhibition [5, 7] was 99% (active), the growth inhibition [5, 8] was 92% (active) and the growth inhibition ([5]; at 50.0 µM) was 98.5% (active). For the same compound, the growth inhibition [6, 7] was 100% (active), the growth inhibition [6, 8] was 92% (active) and the growth inhibition ([6]; at 50.0 µM) was 99% (active).

With `[Se]c1ncnc2nc[nH]c12` the growth inhibition [1, 7] was 21%, the growth inhibition [1, 8] was 57% and the growth inhibition ([1]; at 50.0 µM) was 57.9%. For the same compound, the growth inhibition [2, 7] was 15%, the growth inhibition [2, 8] was 37% and the growth inhibition ([2]; at 50.0 µM) was 38.7%. It also gave a growth inhibition [3, 7] of 13%, a growth inhibition [3, 8] of 41% and a growth inhibition ([3]; at 50.0 µM) of 37.9%. For the same compound, the growth inhibition [4, 7] was 11%, the growth inhibition [4, 8] was 23% and the growth inhibition ([4]; at 50.0 µM) was 2.25%. The growth inhibition [5, 7] was -2%, the growth inhibition [5, 8] was 60% and the growth inhibition ([5]; at 50.0 µM) was 39.2%. The growth inhibition [6, 7] was 17%, the growth inhibition [6, 8] was 68% and the growth inhibition ([6]; at 50.0 µM) was 84.2% (active).

In the case of `Cc1cc(O)c2c(c1)C(=O)C13C(=C2O)C(=O)C2C(O)C1C1C(O)C3C(=O)C3=C(O)c4c(O)cc(C)cc4C(=O)C321` (stereo not given), the growth inhibition [1, 7] is reported as 18%, the growth inhibition [1, 8] is reported as 44% and the growth inhibition ([1]; at 50.0 µM) is reported as 69.7%. For the same compound, the growth inhibition [2, 7] was 57%, the growth inhibition [2, 8] was 46% and the growth inhibition ([2]; at 50.0 µM) was 76.2% (active). The growth inhibition [3, 7] was 40%, the growth inhibition [3, 8] was 48% and the growth inhibition ([3]; at 50.0 µM) was 79.5% (active). For the same compound, the growth inhibition [4, 7] was 64%, the growth inhibition [4, 8] was 47% and the growth inhibition ([4]; at 50.0 µM) was 60.1%. For the same compound, the growth inhibition [5, 7] was 88% (active), the growth inhibition [5, 8] was 70% (active) and the growth inhibition ([5]; at 50.0 µM) was 80.2% (active). For the same compound, the growth inhibition [6, 7] was 34%, the growth inhibition [6, 8] was 42% and the growth inhibition ([6]; at 50.0 µM) was 69%.

For `O=C(C1C(c2ccccc2)N1C(c1ccccc1)c1ccccc1)C1C(c2ccccc2)N1C(c1ccccc1)c1ccccc1` (stereo not given), the growth inhibition [1, 7] was -3%, the growth inhibition [1, 8] was 50% and the growth inhibition ([1]; at 50.0 µM) was 72.7% (active). It also gave a growth inhibition [2, 7] of 23%, a growth inhibition [2, 8] of 42% and a growth inhibition ([2]; at 50.0 µM) of 54%. For the same compound, the growth inhibition [3, 7] was -3%, the growth inhibition [3, 8] was 77% (active) and the growth inhibition ([3]; at 50.0 µM) was 58%. For the same compound, the growth inhibition [4, 7] was -17%, the growth inhibition [4, 8] was 6% and the growth inhibition ([4]; at 50.0 µM) was 24%. For the same compound, the growth inhibition [5, 7] was -14%, the growth inhibition [5, 8] was 56% and the growth inhibition ([5]; at 50.0 µM) was 63.9%. The growth inhibition [6, 7] was 7%, the growth inhibition [6, 8] was 80% (active) and the growth inhibition ([6]; at 50.0 µM) was 90.2% (active).

With `[I][Hg][CH2]C1COCC([CH2][Hg][I])O1` (stereo not given) the growth inhibition [1, 7] was 0%, the growth inhibition [1, 8] was 5% and the growth inhibition ([1]; at 50.0 µM) was 98.7% (active). The growth inhibition [2, 7] was 4%, the growth inhibition [2, 8] was 6% and the growth inhibition ([2]; at 50.0 µM) was 99.5% (active). The growth inhibition [3, 7] was 0%, the growth inhibition [3, 8] was 9% and the growth inhibition ([3]; at 50.0 µM) was 99.2% (active). The growth inhibition [4, 7] was -1%, the growth inhibition [4, 8] was 7% and the growth inhibition ([4]; at 50.0 µM) was 98.2% (active). For the same compound, the growth inhibition [5, 7] was 5%, the growth inhibition [5, 8] was -8% and the growth inhibition ([5]; at 50.0 µM) was 99.5% (active). For the same compound, the growth inhibition [6, 7] was 0%, the growth inhibition [6, 8] was 7% and the growth inhibition ([6]; at 50.0 µM) was 99.2% (active).

In the case of `O=[N+]([O-])O.O=[N+]([O-])O.[NH-]C1CCCCC1[NH-].[Pt+2]` (stereo not given), the growth inhibition [1, 7] is reported as 33%, the growth inhibition [1, 8] is reported as 96% (active) and the growth inhibition ([1]; at 50.0 µM) is reported as 52.1%. The growth inhibition [2, 7] was 25%, the growth inhibition [2, 8] was 95% (active) and the growth inhibition ([2]; at 50.0 µM) was 90.7% (active). The growth inhibition [3, 7] was 57%, the growth inhibition [3, 8] was 100% (active) and the growth inhibition ([3]; at 50.0 µM) was 79.5% (active). The growth inhibition [4, 7] was 45%, the growth inhibition [4, 8] was 97% (active) and the growth inhibition ([4]; at 50.0 µM) was 86.4% (active). The growth inhibition [5, 7] was 56%, the growth inhibition [5, 8] was 100% (active) and the growth inhibition ([5]; at 50.0 µM) was 88.9% (active). The growth inhibition [6, 7] was 16%, the growth inhibition [6, 8] was 75% (active) and the growth inhibition ([6]; at 50.0 µM) was 92.3% (active).

For `C[C@H]1C/C=C/[C@H]2[C@@H]3O[C@]3(C)[C@@H](C)[C@H]3[C@H](Cc4ccccc4)NC(=O)[C@]32OC(=O)O/C=C/[C@@](C)(O)C1=O`, the growth inhibition [1, 7] was 21%, the growth inhibition [1, 8] was 30% and the growth inhibition ([1]; at 50.0 µM) was 72.7% (active). For the same compound, the growth inhibition [2, 7] was 19%, the growth inhibition [2, 8] was 53% and the growth inhibition ([2]; at 50.0 µM) was 91.3% (active). It also gave a growth inhibition [3, 7] of 19%, a growth inhibition [3, 8] of 14% and a growth inhibition ([3]; at 50.0 µM) of 32.7%. It also gave a growth inhibition [4, 7] of 25%, a growth inhibition [4, 8] of 36% and a growth inhibition ([4]; at 50.0 µM) of 67.3%. The growth inhibition [5, 7] was 28%, the growth inhibition [5, 8] was 48% and the growth inhibition ([5]; at 50.0 µM) was 83.2% (active). The growth inhibition [6, 7] was 17%, the growth inhibition [6, 8] was 46% and the growth inhibition ([6]; at 50.0 µM) was 81.8% (active).

For `c1ccc(C[As+](c2ccccc2)(c2ccccc2)c2ccccc2)cc1`, the growth inhibition [1, 7] was 24%, the growth inhibition [1, 8] was 92% (active) and the growth inhibition ([1]; at 50.0 µM) was 97.3% (active). For the same compound, the growth inhibition [2, 7] was 4%, the growth inhibition [2, 8] was 94% (active) and the growth inhibition ([2]; at 50.0 µM) was 97.7% (active). For the same compound, the growth inhibition [3, 7] was 1%, the growth inhibition [3, 8] was 89% (active) and the growth inhibition ([3]; at 50.0 µM) was 98.8% (active). For the same compound, the growth inhibition [4, 7] was 1%, the growth inhibition [4, 8] was 75% (active) and the growth inhibition ([4]; at 50.0 µM) was 94.7% (active). The growth inhibition [5, 7] was 4%, the growth inhibition [5, 8] was 96% (active) and the growth inhibition ([5]; at 50.0 µM) was 93% (active). The growth inhibition [6, 7] was 11%, the growth inhibition [6, 8] was 89% (active) and the growth inhibition ([6]; at 50.0 µM) was 97.7% (active).
